# Screens deposited in PubChem BioAssay by National Center for Advancing Translational Sciences (NCATS).
# The entries come from a sample that favours hits as a whole.
# CHX counter – counter-screen for Shiga toxin inhibitors: cycloheximide protein synthesis inhibition; cell reporter, cycloheximide protein synthesis inhibition counterscreen; max response, %; actives 12% (n = 300,000); AID 2314; in the data active = max response mostly above about 13%, no sharp cut-off; inactive = mostly below about 14%; note: read at 38.3 µM for the half of the compounds with a filed dose; 0% is about no effect
# Giardia FBPA inh – inhibitors of Giardia lamblia fructose-1,6-bisphosphate aldolase; purified Giardia FBPA; AID 2451; actives 0.71% (n = 290,000); Potency, µM (highest dose often 59.6 µM), without a hit: at the top dose activity, negative = inhibition, most hits filed as inhibitors; note: potency is the fitted concentration of half-maximal effect; % is set by controls: 0 for no effect and ±100 for the full control effect; nearly all actives have a fitted effect of over 55% in size
# Target sequence (A8B2U2 whole entry, looked up): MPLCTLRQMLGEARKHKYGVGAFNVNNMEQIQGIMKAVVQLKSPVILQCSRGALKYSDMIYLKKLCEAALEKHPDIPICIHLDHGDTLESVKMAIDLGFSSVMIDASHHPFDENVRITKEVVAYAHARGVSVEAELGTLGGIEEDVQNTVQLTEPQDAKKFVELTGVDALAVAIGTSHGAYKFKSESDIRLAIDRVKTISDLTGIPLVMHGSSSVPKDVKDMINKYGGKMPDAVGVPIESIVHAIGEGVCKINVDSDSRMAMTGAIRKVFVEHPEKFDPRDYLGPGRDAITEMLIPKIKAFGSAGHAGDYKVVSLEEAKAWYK
#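 Giardia FBPA (40 nM reagent) was preincubated 10 min at RT with compound (up to 57.5 uM final), then substrate plus GAPDH/TPI/NAD/arsenate coupling system with diaphorase/resazurin was added; resorufin fluorescence (525/598 nm) was read after 20 min.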
# LmPK inhibitor – inhibitors of Leishmania mexicana pyruvate kinase. purified LmPK, Kinase-Glo ATP luminescence, 1 h. Q27686. Potency, µM (series often up to 57.5 µM), for the others: at the top dose activity change, negative = inhibition, usual class: inhibitors. actives 0.37% (n = 290,000); note: potency is the fitted concentration of half-maximal effect; % is set by controls: 0 for no effect and ±100 for the full control effect
#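 Pyruvate kinase activity monitored as ATP production (luciferase luminescence). Conditions: 0.1 nM enzyme, 0.5 mM PEP, 0.1 mM ADP, 1 h, RT; normalized against uninhibited and no-enzyme wells.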
# TbPYK inhibitor – inhibitors of Trypanosoma brucei pyruvate kinase; Q57TT1; TbPYK enzyme, Kinase-Glo Plus ATP luminescence, 45 min; Potency, µM (titrated, usually from 76.8 µM), without a hit: top-dose activity, negative = inhibition, hits mostly inhibitors; actives 0.12% (n = 410,000); AID 624173; note: potency is the fitted concentration of half-maximal effect; % is set by controls: 0 for no effect and ±100 for the full control effect; nearly all actives have a fitted effect of over 50% in size
#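 Screened from lowest to highest concentration, compounds were pinned into TbPYK/substrate mixtures, and ADP (130 uM final) was added. Plates sat at room temperature for 45 min prior to Kinase-Glo Plus detection by luminescence.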
# Shiga inhibitor – inhibitors of Shiga toxin in Vero cells; inhibition, % at 38.7 µM; Vero cells, Shiga toxin protein synthesis inhibition reporter; actives 9.2% (n = 290,000); AID 2315; in the data active = inhibition mostly above about 28%, no sharp cut-off; inactive = mostly below about 43%; note: 0% is about no effect
# RE007 growth inh – less growth of the S. pombe RE007 Vpr strain; S. pombe RE007 Vpr strain, BacTiter-Glo ATP luminescence, 24 h; Potency, µM (doses to about 92.2 µM), for the others: at the highest dose activity change, negative = less growth, actives largely listed as inhibitors; actives 0.21% (n = 360,000); active = well fitted falling curve with a large enough effect; inconclusive = small, poorly fitted or top-dose-only effect; inactive = no such curve, though single readings can be large or run the other way; note: potency is the fitted concentration of half-maximal effect; % is set by controls: 0 for no effect and ±100 for the full control effect; nearly all actives have a fitted effect of over 50% in size
#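 Fission yeast strain RE007, carrying one chromosomally integrated HIV-1 vpr copy, was seeded at OD 0.01 in PMG+AL medium with 23 nL pinned compound. After 24 h at 30 °C and 99% humidity, viability was read by BacTiter-Glo luminescence.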
# Numbers without * were called inactive; i = inactive; ? = inconclusive; nt = not tested or not shown; + = active, no number; [ ] = another dose, or the depositor's remark. Unless noted, calls come from the whole dose curve; as a rule, active = well fitted curve in the direction sought with a large enough effect; inconclusive = small, poorly fitted or top-dose-only effect, or another doubt; inactive = no such curve, though single readings can be large; an effect the other way counts as inactive or inconclusive.
SMILES,CHX counter,Giardia FBPA inh,LmPK inhibitor,TbPYK inhibitor,Shiga inhibitor,RE007 growth inh
CCC(=O)N1CCN(c2nc3ccccc3s2)CC1,23*,0%,-6%,0%,36,-4%
Cc1cc(C)cc(NC(=S)NC(=O)C2CC2)c1,10,nt,-13%,-3%,-22,-15%
Cc1cccc(OCC(=O)Nc2ccc3c(c2)nc(CN2CCCCC2)n3C)c1,29*,-12%,-2%,2%,53,3%
CCOc1ccc(NC(=O)c2cc3ccccc3cc2O)cc1,30*,-5%,6%,3%,60*,nt
CCNC(=O)c1ccc2nc(Cc3ccccc3)oc2c1,nt,nt,nt,5%,nt,nt
Cc1cc(-n2cnc(-c3cn[nH]c3C)n2)no1,12,6%,-1%,-15%,72*,-3%
COc1ccc(/C=N/Nc2ncnc(Cl)c2N)cc1OC,14*,-29%,-5%,-9%,13,nt
Cn1cc(/C=N\NC(=O)c2cccs2)c2ccccc21,49*,0%,-7%,-8%,63*,-4%
CC1CCN(C(=O)CSc2nnc3c(n2)[nH]c2ccccc23)CC1,-5,nt,-5%,-1%,-5,-16%
COc1ccc(Cl)cc1NC(=O)Nc1ccc(C(=O)N2CCOCC2)cc1,2,nt,0%,-8%,2,-19%
COc1ccc(C=NNc2nc3ccccc3s2)cc1,nt,nt,nt,-5%,nt,1%
O=C(Nc1ccccc1)C1=C[C@@H](C2CCCCC2)C[C@@H](OCc2ccc(CO)cc2)O1,40*,-5%,7%,-2%,84*,-15%
CN(c1ccc(C(=O)N2CCOCC2)cc1)S(=O)(=O)c1ccc(Cl)cc1,10*,nt,-1%,-9%,34*,0%
CN(C)C(CNC(=O)c1ccc2c(=O)n(-c3ccccc3F)c(=S)[nH]c2c1)Cc1ccccc1 (configuration not stated),-2,0%,6%,3%,14,10%
O=c1c(-c2cc(-c3ccccc3)nc3c2COc2ccc(Cl)cc2-3)coc2ccc(F)cc12,nt,nt,nt,-7%,nt,nt
Cc1cccc(CN2CCN(C3CN(Cc4ccc([N+](=O)[O-])cc4)S(=O)(=O)C3)CC2)c1 (configuration not stated),nt,nt,nt,-3%,nt,-19%
CC1=CC(=O)C(C(C)C)=C/C1=N/OS(=O)(=O)c1ccccc1,3,20µM*,3%,-16%,42,?
O=C1[C@H]2[C@H]3[C@H](O)[C@H](O)C/C(=N/OCc4ccccc4)[C@@H]3CC[C@@H]2C(=O)N1Cc1ccccc1,nt,3%[12.9 µM],nt,nt,nt,nt
COc1ccc(S(=O)(=O)N2CCC(C(=O)NCC3CCCO3)CC2)cc1OC (configuration not stated),-2,3%,-10%,-1%,-4,-8%
COc1ccc(C(=O)OCC(=O)c2ccc(C3CCCCC3)cc2)cc1,13*,-9%,3%,-2%,7,-4%
CCOC(=O)[C@H]1[C@H]2COc3ccc(C)cc3[C@@H]2N2C(=O)CN(C)C(=O)[C@@]12C,nt,nt,nt,-10%,nt,6%
COCCn1c(N)c(N(Cc2ccccc2)C(=O)COc2ccccc2F)c(=O)[nH]c1=O,nt,nt,nt,3%,nt,0%
CCOc1ccc(-c2cc(NC(=O)c3c(F)cccc3F)c(C(=O)O)s2)cc1,11,0%,-2%,1%,40*,-5%
O=C(Nc1nc2nccc(-c3ccccc3)n2n1)c1ccccc1,22*,1%,-3%,-5%,60,8%
COc1ccccc1NC(=O)COC(=O)c1cc2ccccc2cc1O,nt,nt,nt,-4%,nt,-8%
SMILES,CHX counter,Giardia FBPA inh,LmPK inhibitor,TbPYK inhibitor,Shiga inhibitor,RE007 growth inh
CC[C@]1(c2ccccc2)C(=O)N(C(=O)OC)N1C(=O)OC,10,-11%,-3%,8%,-2,3%
Cc1ccc(OCCN2C(=O)c3ccccc3C2=O)c(C)c1,6,8%,3%,-13%,-4,-2%
Cc1cc2c(cc1S(=O)(=O)CCC(=O)N1CCCC(C)C1)OCC(=O)N2 (configuration not stated),nt,nt,nt,3%,nt,nt
CCCCNC(=O)/C=C/c1cccs1,33*,1%,0%,-1%,48*,-70%
Cc1ccc(Nc2nc(-c3ccc(O)c(O)c3)cs2)nc1,62*,-26%,3%,-8%,113*,10%
COc1ccc(CNC(=O)c2oc3ccc(S(=O)(=O)N4CCOCC4)cc3c2C)cc1,2,6%,0%,1%,-3,-5%
COc1ccc(Nc2cc(Nc3cccc(OC)c3)ncn2)cc1,54*,9%,-7%,1%,56*,-8%
CC1=C(C(=O)Nc2ccccc2)C(c2ccncc2)n2nc(SCc3ccccc3Cl)nc2N1 (configuration not stated),nt,nt,nt,-1%,nt,nt
O=C(CSc1nnc2ccccn12)Nc1ncc(Cl)cc1Cl,23*,3%,0%,2%,36,21%
O=C(NCC1(c2ccccc2)CCOCC1)c1cccs1,1,0%,0%,3%,-7,19%
O=C(Cc1ccc(Cl)cc1)N/N=C/c1cccs1,-4,1%,5%,-2%,6,8%
CN(C1CCCCC1)S(=O)(=O)c1ccc2c(c1)c(=O)c(C(=O)O)cn2C,nt,nt,nt,5%,nt,-18%
COC(=O)c1cc(-c2c(C)nn(-c3ccccc3)c2C)n[nH]1,26*,1%,-7%,3%,58*,12%
Cc1cc(N/N=C2/CCCc3ccccc32)nc2ccccc12,54*,-11%,-4%,1%,57*,?
CCCCNC(=O)C(NC(=O)c1ccc2c(c1)OCO2)C(=O)c1ccccc1 (configuration not stated),nt,nt,nt,nt,nt,-9%
O=C(NN=C1CCCCCCCCCCC1)c1cccnc1,-2,-15%,-2%,-1%,-3,19%
NS(=O)(=O)c1ccc(NC(=S)NC(=O)/C=C/c2ccco2)cc1,1,-17%,7%,-15%,-13,-12%
CCC(c1nnnn1-c1ccc2c(c1)OCCO2)N1CCN(C)CC1 (configuration not stated),nt,nt,nt,-2%,nt,-5%
CC(=O)OC1CC(OC2C(O)CC(OC3C(O)CC(O[C@H]4CC[C@]5(C)C6CC[C@]7(C)[C@@H](C8=CC(=O)OC8)[C@@H](O)C[C@]7(O)[C@@H]6CC[C@@H]5C4)OC3C)OC2C)OC(C)C1OC1OC(CO)C(O)C(O)C1O (some centres not stated),nt,nt,nt,1%,nt,nt
ONC(=Nc1ccc(Cl)cc1)c1ccccc1,18*,-17%,7%,6%,7,31%
Cc1ccc(/C=N/c2sc3c(c2C#N)CCC3)s1,55*,-4%,-16%,-12%,114*,-13%
FC(F)Oc1ccc(NC(=S)NC23CC4CC(CC(C4)C2)C3)cc1,25*,16%,-5%,3%,59*,13%
CC(C)c1ccc(NC(=O)c2ccc(-c3ccnn3C)c3ccoc23)cc1,nt,nt,nt,0%,nt,-8%
Cc1nc2cccnc2n1C1CCN(S(=O)(=O)c2ccc(C(C)C)cc2)CC1,nt,nt,nt,2%,nt,nt
COCCCNC(=O)C1CCN(c2ncnc3c2nc2n3CCCCC2)CC1,nt,nt,nt,-7%,nt,nt
CC(C)n1ncc2c(C(=O)Nc3cccc(C#N)c3)cc(C3CC3)nc21,nt,nt,nt,-4%,nt,1%
Cc1cc(C(=O)OCC(=O)Nc2ccccc2C)c(C)o1,nt,nt,nt,3%,nt,13%
O=C(NN=C(c1ccccc1)c1ccccn1)c1ccccc1,nt,nt,nt,-6%,nt,?
